According to PubChem BioAssay (Tox21):
Records with an inconclusive call do not appear. Calls of active or inactive are those of the source. Unless noted, calls come from the whole dose curve; as a rule, active = well fitted curve in the direction sought with a large enough effect in the repeat runs; inconclusive = weak or mixed curves; inactive = no such curve, though single readings can be large; an effect the other way counts as inactive or inconclusive.

Tests used:
[1] = qHTS assay to identify small molecule agonists of the NFkB signaling pathway (AID 1159509; active = well fitted curve in the direction sought with a large enough effect in the signal ratio in the repeat runs, not every such curve was filed as active; the % refers to the signal ratio; note: series mostly up to about 61 µM)
Method in brief: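 Readout: FRET fluorescence, 405 nm excitation, 460/530 nm emission; beta-lactamase expression disrupts FRET. Cells: ME-180 stably carrying NF-kB-driven bla reporter. Compound exposure 5 hr, 37 C, 5% CO2.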

[2] = qHTS assay to identify small molecule antagonists of the retinoid-related orphan receptor gamma (ROR-gamma) signaling pathway - cell viability counter screen (AID 1159520); note: nearly all actives have a fitted effect of over 50% in size; note: potency is the fitted concentration of half-maximal effect
Method in brief: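 Tet-on ROR gamma CHO cells were given compounds for 2 hr, then doxycycline hyclate at 1 uM final, and incubated 16 hr at 37 C. Viability was measured as ATP content by CellTiter-Glo luminescence.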

[3] = qHTS assay to identify small molecule agonists of the AP-1 signaling pathway - cell viability counter screen (AID 1159525; calls by dose curve; note: nearly all actives have a fitted effect of over 55% in size; note: potency is the fitted concentration of half-maximal effect)
Method in brief: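 Same-well cytotoxicity counter screen of the Tox21 10K library in ME-180 cells. The readout is ATP-dependent luminescence after 5 h compound treatment. Data are normalised to DMSO and tetra n-octyl ammonium bromide controls.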

[4] = qHTS assay to identify small molecule agonists of the vitamin D receptor (VDR) signaling pathway - cell viability counter screen (AID 743224); note: nearly all actives have a fitted effect of over 50% in size; note: potency is the fitted concentration of half-maximal effect
Method in brief: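 Cells: VDR-bla, 2,000/well, settled 4 h. Treatment: compounds in DMSO, 16 h, 37C/5% CO2. Readout: CellTiter-Glo luminescence after 30 min RT.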

[5] = qHTS assay to identify small molecule antagonists of the vitamin D receptor (VDR) signaling pathway - cell viability counter screen (AID 743225); note: nearly all actives have a fitted effect of over 50% in size; note: potency is the fitted concentration of half-maximal effect
Method in brief: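 VDR-UAS-bla HEK 293T cells were plated and incubated 4 h at 37C, then dosed with compound plus 3 nM (final) 1-alpha,25-dihydroxyvitamin D3 for 16 h. After the 2 h beta-lactamase read, viability in the same wells was read as CellTiter-Glo luminescence after 30 min at room temperature.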

[6] = qHTS assay to identify small molecule agonists of the NFkB signaling pathway - cell viability counter screen (AID 1159515; calls by dose curve; note: series mostly up to about 61 µM; nearly all actives have a fitted effect of over 55% in size)
Method in brief: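 Cells are seeded (2,000 NFkB-bla ME-180 per well), rested overnight, and dosed with DMSO-dissolved compounds for 5 hr at 37 C. Viability is then read by CellTiter-Glo luminescence after 30 min at room temperature.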

[7] = qHTS assay to identify small molecule agonists of the endoplasmic reticulum stress response signaling pathway (AID 1159516; active = well fitted activation curve with a large enough effect in the signal ratio in the repeat runs, not every such curve was filed as active; the % refers to the signal ratio)
Method in brief: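 Cells are seeded at 1,500 per well and incubated overnight. Compounds in DMSO are added for 5 hr at 37 C, then beta-lactamase FRET substrate for 2 hr at room temperature, and fluorescence at 460 and 530 nm is measured.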

[8] = qHTS assay to identify small molecule agonists of the endoplasmic reticulum stress response signaling pathway - cell viability counter screen (AID 1159517; calls by dose curve;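 note: HeLa cells carrying an ER stress response element beta-lactamase reporter; series mostly up to about 61 µM; nearly all actives have a fitted effect of over 50% in size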)
Method in brief: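 Steps: seed 1,500 ESRE-bla HeLa cells per well; incubate overnight at 37 C, 5% CO2; add compounds in DMSO for 5 hr; run FRET substrate 2 hr RT; add CellTiter-Glo, wait 30 min, read luminescence.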

[9] = biological target: Nuclear receptor ROR-gamma (Homo sapiens) (UniProt P51449); assay: qHTS assay to identify small molecule antagonists of the retinoid-related orphan receptor gamma (ROR-gamma) signaling pathway (AID 1159521; note: nearly all actives have a fitted effect of over 50% in size; note: potency is the fitted concentration of half-maximal effect)
Method in brief: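 Tet-on ROR-gamma CHO cells with ROR response element-luciferase reporter; compounds added 2 hr before 1 uM doxycycline induction, then 16 hr at 37 C. Antagonism scored as decreased ONE-Glo luminescence.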

[10] = qHTS assay to identify small molecule agonists of the AP-1 signaling pathway (AID 1159526; calls by dose curve)

Measured: Potency

C=C1CC[C@H](O)C/C1=C\C=C1/CCC[C@]2(C)[C@@H]([C@H](C)CCCC(C)C)CC[C@@H]12
inactive: [1] | [3]
active: [2] 60.6 µM

O=C(O)c1ccccc1
inactive: [4] | [5] | [6] | [7] | [8] | [2] | [9] | [3] | [10]

C1=CC2C3C=CC(C3)C2C1 (centres undefined)
inactive: [4] | [1] | [2] | [9] | [3]

OC[C@H]1O[C@H](O[C@]2(CCl)O[C@H](CCl)[C@@H](O)[C@@H]2O)[C@H](O)[C@@H](O)[C@H]1Cl
inactive: [4] | [5] | [6] | [7] | [8] | [2] | [9] | [3] | [10]

C[C@](N)(Cc1ccc(O)c(O)c1)C(=O)O
inactive: [4] | [5] | [6] | [7] | [8] | [2] | [9] | [3] | [10]

O=C(O)CC(O)C(=O)O (centres undefined)
inactive: [4] | [5] | [6] | [7] | [8] | [2] | [9] | [3] | [10]

C1CCC(C(CC2CCCCN2)C2CCCCC2)CC1 (centres undefined)
active: [5] 21.3 µM | [2] 26.6 µM | [3] 23.9 µM
inactive: [1]

COc1ccc2cc(S(=O)(=O)N[C@H](CC(=O)N[C@H](Cc3ccc(CN4[C@H](C)CCC[C@@H]4C)cc3)C(=O)N(C)C(C)C)c3ccc4c(c3)OCO4)ccc2c1
inactive: [1]
active: [4] 52 µM | [5] 20.7 µM | [9] 13 µM

CCCCC1(COC(=O)CCC(=O)O)C(=O)N(c2ccccc2)N(c2ccccc2)C1=O
inactive: [4] | [5] | [6] | [7] | [8] | [2] | [9] | [3] | [10]

NC(=O)c1cccnc1
inactive: [4] | [5] | [6] | [7] | [8] | [2] | [9] | [3] | [10]

Nc1ccc([N+](=O)[O-])cc1O
inactive: [1] | [2] | [9] | [3] | [10]

C=CCc1ccc(O)c(OC)c1
inactive: [4] | [5] | [6] | [7] | [8] | [2] | [9] | [3] | [10]
